The campaign covered roughly 340,000 compounds. About 6,900 (2%) were called active. This excerpt belongs to a sample that is enriched for actives. A number with no mark means an inactive call. Rule as the data show it: active = inhibition above about 30%; inactive = below that, where a call was filed.

For this assay, the target named is D(2) dopamine receptor (Homo sapiens) (UniProt P14416). The experiment in a line: HTS Assay for Allosteric Antagonists of the Human D2 Dopamine Receptor: Primary Screen for Antagonists. Also: 0% is about no effect. The settings on record: HEK293 TREx D2 cells, calcium flux, dopamine EC80; at 10 µM; active compounds read high. Summed up: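 Read-out: kinetic calcium fluorescence (1 cycle/s) in inducible HEK293 T-REx D2 cells after an EC80 dopamine addition that followed 180 s compound preincubation. Loss of the dopamine response indicates antagonism.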
Chain of D(2) dopamine receptor (Homo sapiens) (P14416 whole entry, looked up): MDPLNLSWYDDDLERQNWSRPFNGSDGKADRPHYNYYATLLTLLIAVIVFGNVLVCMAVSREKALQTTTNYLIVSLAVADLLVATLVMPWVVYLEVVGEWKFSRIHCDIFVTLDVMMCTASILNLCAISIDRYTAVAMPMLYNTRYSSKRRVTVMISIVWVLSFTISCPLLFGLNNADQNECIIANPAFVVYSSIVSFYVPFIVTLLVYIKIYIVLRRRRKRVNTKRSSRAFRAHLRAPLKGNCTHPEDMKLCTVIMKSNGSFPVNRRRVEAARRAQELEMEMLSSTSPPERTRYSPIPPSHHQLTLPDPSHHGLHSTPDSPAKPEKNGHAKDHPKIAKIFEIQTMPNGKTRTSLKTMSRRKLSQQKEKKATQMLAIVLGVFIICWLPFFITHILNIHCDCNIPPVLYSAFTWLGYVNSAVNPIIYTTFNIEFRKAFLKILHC
In the case of `O=C(Nc1ccc2c(c1)OCCO2)C1CCCC1`, the inhibition is 3.86%.
For `CC(C)(C)C(=O)CCN1C(=O)C2(OCCO2)c2ccccc21`, the inhibition was -2.06%.
With `O=C(c1ccco1)N1CCN(CCOc2ccccc2)CC1`, the inhibition was 61.7% (active).
For the compound `O=C(CCNS(=O)(=O)c1ccccc1)NCCSc1ccc(Br)cc1`, the inhibition was 45.1% (active).
Consider `COc1ccc(S(=O)(=O)N(CC(=O)N/N=C/c2ccccc2C(=O)O)c2ccccc2OC)cc1`, for which the inhibition is 1.95%.
As for `O=C(CN1C(=O)c2cccnc2Oc2ccc(Cl)cc21)NCCc1ccccc1`, the inhibition is 10.8%.
On to `CCc1ccc(OCC(O)CN2CCN(CCO)CC2)cc1` (stereo unspecified), for which the inhibition was -7.21%.
Consider `Cc1ccccc1-c1cc(C(=O)NCc2cccs2)n(CC2CC(c3cccnc3)=NO2)n1` (stereo unspecified), for which the inhibition was 37.9% (active).
Turning to `CN(C)C(=O)N=NC(=O)N(C)C`, the inhibition is 6.75%.
Turning to `Cc1ccc2oc(=O)c3cnn(CC(=O)N4CCCCCC4)c3c2c1`, the inhibition is -0.561%.
For `CCC(C)N(C(=O)Cn1nc(C)c([N+](=O)[O-])c1C)C1CCS(=O)(=O)C1` (stereo unspecified), the inhibition is 15.9%.
`COC(=O)c1ccc(C)c(NC(=O)C2CC(=O)N(C3CCCC(C)C3C)C2)c1` (stereo unspecified): the inhibition is 25.8%.
In the case of `COC(=O)c1ccc(CSc2nnc(N)s2)o1` it was -17.4%; in that of `CC(OC(=O)CNC(=O)c1ccc(Cl)c([N+](=O)[O-])c1)C(=O)NCc1ccco1` (stereo unspecified), 26.5%; in that of `CCOC(=O)CSc1nnc(-c2ccco2)n1C`, 25.3%.
In the case of `COc1ccc(Cc2nnnn2CC(=O)O)cc1`, the inhibition was 35.2% (active).
The figure for `CCCCN(C(=O)c1ccc2ccccc2c1)c1c(N)n(CCCC)c(=O)[nH]c1=O` is -22.6%; for `O=C(COc1ccccc1O)NC1CCCC1` it is 1.67%; for `COc1ccc(-c2cc(C(=O)N(C)CC(=O)Nc3ccccc3Cl)c3ccccc3n2)cc1OC` it is 1.05%.
On to `CCS(=O)(=O)N1CCC(C(=O)N2CCN(c3ccccc3)CC2)CC1`, for which the inhibition was -2.98%.
The figure for `CC(C)c1ccc(NC(=O)Cn2ncc3ccccc32)cc1` is 32.4% (active); for `COc1ccc(NS(=O)(=O)c2cc(NC(=O)COc3ccccc3F)ccc2OC)cc1` it is -11%.
Consider `CCN(C(=O)COC(=O)c1c(C)nn(-c2ccccc2)c1Cl)c1c(N)n(Cc2ccccc2)c(=O)[nH]c1=O`, for which the inhibition was -3.1%.
For `CC(=O)c1sc(N)nc1C`, the inhibition is 9.17%.
On to `O=C(Nc1cc(S(=O)(=O)N2CCOCC2)ccc1OCC(F)(F)F)c1ccc(N2CCCC2=O)cc1`, for which the inhibition was -14.2%.
The figure for `CCN(CC)S(=O)(=O)c1ccc(CNC(=O)CN2C(=O)NC3(CCc4ccccc43)C2=O)cc1` (stereo unspecified) is -6.28%.

The values above are taken from PubChem BioAssay AID485344 (National Center for Advancing Translational Sciences (NCATS), 2010).
